Assay results as given in PMC12136788.
Positions count from the first letter of the chain named. The full ranking holds about 5,800 sequences; the median of “enrichment r” is about 0.54, and the highest 2% start at about 16. The entries come from a sample that favours the highest values as a whole.

B1: chr8:58582127:58582250:+|3pUTR|ENSG00000137575|unk|total|mutant (ssRNA)
RNA: GGGAGUUCUACAGUCCGACGAUCUUCAUAUUACUUCCGUUCUACCGCAUACUUGCAUCUUUAACAUGCUAUCACCGUACAUUCCGAAUGAUUGCCUUUGAUUUUUUUUUUAAAUUCUGUGUGUGUGUGUGUAAAAUGCCAAUUCAACAGAGGAUUGAGCAUCA
B2: chr3:44491765:44499181:-|three_prime_utr|ENSG00000178917|control|control|control (ssRNA)
RNA: GGGAGUUCUACAGUCCGACGAUCACUAAUCACAGUGGAGACCAUACCUACUUGCUUUUCCUUGGGUCACUAAGGUGGGAGAGUAGGUGCAACUUAGUCUGAUCCUUACUUAGUAGGAAAUUGGGGAUUACAUCUGUCAUUAACCAACAGAGGAUUGAGCAUCA
B3: chr11:59152587:59152688:+|CDS|ENSG00000166801|msi1|FALSE|unique (ssRNA)
RNA: GGGAGUUCUACAGUCCGACGAUCAUUGAAAACUUCAAGAAAAAAAUGAAAGUAAAAAAUGGGGAAACAUUAUUUGAAUUGCAUAGAACAACGUUUGGGAAAGUAACAAAAAAUUCUUCUUCGAUUAAAGUAGUGAAACUUCUUCAACAGAGGAUUGAGCAUCA
B4: chr3:98797769:98798349:-|3pUTR|ENSG00000057019|msi1|total|mutant (ssRNA)
RNA: GGGAGUUCUACAGUCCGACGAUCUUGUUUUUGAUACCUCCUGGCAGCUUCCAUGUCACCACUUGUUCAUACCUGCCCAGAGCCCGUUUCCGACAUGGCAAAACCGAAAUCAUCUGUAAUUUAUCCGCUAACAAUGUAAAACCACAACAGAGGAUUGAGCAUCA
B5: chrX:71101288:71101389:+|CDS|ENSG00000184481|unk|FALSE|unique (ssRNA)
RNA: GGGAGUUCUACAGUCCGACGAUCGGAGGCCCUGCUCACCUCUGAUACGCCACCACCCCCUGCUGACGUCCUCAUGACCCAGGUAGAUCCCAUUCUGUCCCAGGCUCCGACUCUUCUGUUGCUGGGGGGGCUUCCUUCCUCCAGCAACAGAGGAUUGAGCAUCA
B6: ENSG00000198589:be:win_9451|3pUTR|ENSG00000198589|bound_else_gene|NA|bound_elsewhere_windowed (ssRNA)
RNA: GGGAGUUCUACAGUCCGACGAUCUUAAACUAUCAUCUCCACCUUCCUUUUGAUUAGCAAUUUGUACUAAGAAACGAAACAAUGUUAUUUGGUGGUGUAUAAUUCUACUUUUCUAGUAGAUUACUGUGUGGAAUUCUGUGAAAACAACAGAGGAUUGAGCAUCA
B7: chr16:57253408:57253449:+|3pUTR|ENSG00000102931|msi1_unk|total|mutant (ssRNA)
RNA: GGGAGUUCUACAGUCCGACGAUCUGUGUGGCCGAUUACUUAUCAGAAAACAUAUAUGUCAUCUCCCGAACGAAGAAAAAGCACCGCCGUUCAAUUCCCAGUGUGUCCCUUUGAUUUUUUUUUUUUAACCGUAAAAAUAAGAAUCAACAGAGGAUUGAGCAUCA
B8: chr16:57253408:57253449:+|3pUTR|ENSG00000102931|msi1_unk|FALSE|overlapping (ssRNA)
RNA: B7 RNA with C31U, C32A, C65U, C66A, C83U, C84A, C86U, C87A, C128U, C129A
B9: chr14:51255895:51255996:+|3pUTR|ENSG00000139921|msi1_unk|FALSE|overlapping (ssRNA)
RNA: GGGAGUUCUACAGUCCGACGAUCGUGAAUCCAUUAGAUUUACAGUAUCGUAAUAUACAAGUUUUCUUUAAAGCCCUCUCCUUUAGAAUUUAAAAUAUUGUACCAUUGAAGAGUUUGGAUGUGUAACUUGUGAUGCCUUAGAAACAACAGAGGAUUGAGCAUCA
B10: chr6:73594753:73594854:-|3pUTR|ENSG00000119899|unk|FALSE|unique (ssRNA)
RNA: GGGAGUUCUACAGUCCGACGAUCGGUUCACAUACCUGCCUGCUAGUCGGGCAACAUGAAGUAGGACAGUUCUGUUGAUUUUUUAGGGCCAUACUAAAGGGAAUGAGCUGAAACAGACCUCCUGAUACCUUUGCUUAAUUAAACCAACAGAGGAUUGAGCAUCA
B11: chr5:111496093:111496242:-|3pUTR|ENSG00000164211|unk|FALSE|unique (ssRNA)
RNA: GGGAGUUCUACAGUCCGACGAUCUUUACAUGUAUAGUUAAAUAUUAAAAUUCAUCUCUUGCAGUUCAAUAAAAGCUAUAGUAUAGAUUUUAUUUUUAAGAAGUUUAUAUAAUUCUUUUGUGAACCAAUAUGUAAAACUAGAAUCAACAGAGGAUUGAGCAUCA
B12: ENSG00000070961:be:win_3151|CDS|ENSG00000070961|bound_else_gene|NA|bound_elsewhere_windowed (ssRNA)
RNA: GGGAGUUCUACAGUCCGACGAUCACAUUACUCUGGGGCCAGCUUAUUUCAACAAUUCCAACUAGCCGUUUAAAAUUCCUCAAAGAAGCUGGUCAUGGAACACAAAAGGAAGAAAUACCUGAGGAGGAAUUAGCAGAGGAUGUUCAACAGAGGAUUGAGCAUCA
B13: chrX:71300841:71300885:+|3pUTR|ENSG00000147140|msi1_unk|total|mutant (ssRNA)
RNA: GGGAGUUCUACAGUCCGACGAUCCCCCAUAUAUUACCCCUUCAUGUCCUAAAGAAGACAUUUUCUCUCCGAGAUUUUCAUUUCCGUGUAUCUUUAAAAAAAAAUCUUGUGUUAACUUGCCUCCAUCUUUUUCUUGGGUGAGGACAACAGAGGAUUGAGCAUCA
B14: chr2:16549458:16552935:-|three_prime_utr|ENSG00000197872|control|control|control (ssRNA)
RNA: GGGAGUUCUACAGUCCGACGAUCUUGCUACUGGAGUCCUUUAACAACAUCUAUAACGAUAAAAAAUUCCUAAUUGUUUGUGGUAGUAUUUUAAUUCUAGAUGUGUUAUCUCUCUGGGAAGUAUAGUUUAUAGAAACACAAAAUCAACAGAGGAUUGAGCAUCA
B15: chrX:71300841:71300885:+|3pUTR|ENSG00000147140|msi1_unk|FALSE|overlapping (ssRNA)
RNA: B13 RNA with C68U, C69A, C83U, C84A
B16: ENSG00000139428:stop:overlap|stop_codon|ENSG00000139428|stop_codon|NA|stop_codon (ssRNA)
RNA: GGGAGUUCUACAGUCCGACGAUCUAUUACUAUUCUUAACACUUACCUGUUCCUGGCUACCAUUUCUCCAUGGCGGGCCUGACUAGGUUUGCUCUGGAAUUAGUCACAGAAAAGGGCCAUACAUUUGCCGAAGAGCUUCAGAAACAACAGAGGAUUGAGCAUCA

target: MSI1 full-length (mouse, UniProt Q61474 1-362); test: nsRBNS (natural sequence RNA bind-n-seq); RBNS binding buffer (assumed for nsRBNS): 25 mM Tris pH 7.5, 150 mM KCl, 3 mM MgCl2, 0.01% Triton X-100, 500 ug/ml BSA, 20 U/ml SUPERase-In, 4 C; UNK is unkempt and MSI1 is Musashi-1; names of the RNAs are library labels; protein concentration not given here; high values mean tight binding
Sequence (Q61474 whole entry): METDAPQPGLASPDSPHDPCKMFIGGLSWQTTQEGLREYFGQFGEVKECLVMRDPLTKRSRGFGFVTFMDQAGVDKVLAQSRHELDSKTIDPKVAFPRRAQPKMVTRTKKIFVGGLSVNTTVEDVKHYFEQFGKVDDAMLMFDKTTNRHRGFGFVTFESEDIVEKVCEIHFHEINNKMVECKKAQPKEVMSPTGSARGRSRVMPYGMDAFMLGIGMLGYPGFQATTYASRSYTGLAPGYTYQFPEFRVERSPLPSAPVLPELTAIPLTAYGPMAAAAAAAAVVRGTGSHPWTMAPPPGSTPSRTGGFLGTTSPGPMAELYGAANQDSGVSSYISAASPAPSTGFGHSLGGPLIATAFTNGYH

Point of comparison: B10, binding signal 0.746 enrichment R. Against it:
- B1 — lower, 0.478 enrichment R
- B2 — lower, 0.646 enrichment R
- B3 — lower, 0.574 enrichment R
- B4 — higher, 0.808 enrichment R
- B5 — lower, 0.429 enrichment R
- B6 — higher, 1.55 enrichment R
- B7 — lower, 0.465 enrichment R
- B8 — higher, 21 enrichment R
- B9 — higher, 5.27 enrichment R
- B11 — higher, 2.64 enrichment R
- B12 — lower, 0.641 enrichment R
- B13 — higher, 0.906 enrichment R
- B14 — higher, 25 enrichment R
- B15 — higher, 16.5 enrichment R
- B16 — higher, 18.8 enrichment R
